We go through 10 molecules from PubChem BioAssay AID651602 (The Scripps Research Institute Molecular Screening Center, 2012).

Hit rate of the full screen: of about 360,000 compounds, about 950 (0.26%) were called active. No stated cut-off is given here; in the data, active means inhibition above about 11%; inactive means the rest. What follows is part of a selection rich in actives, with near analogues and random picks from the rest.

This test is described as follows: growth loss of phage-infected E. coli, primary screen, RecBCD inhibitor project, absorbance, with phage, HTS (AID 651602). The settings on record: at 11.9 µM, stronger effect = higher value.
For `O=[N+]([O-])c1cnc2ccc3ccccc3c2c1`, the inhibition was 18.9% (active).
For the molecule `O=c1[nH]c(=O)n(-c2ccccc2)c(O)c1C=NC12CN3CN(CN(C3)C1)C2`, the inhibition was 1.36% (inactive).
Then `N#CC1=C(N)Oc2c(c(=O)oc3ccccc23)C1c1ccccc1OC(=O)c1cccs1` (stereo not given), with 5.44% (inactive); and `Cc1ccc(-n2c(-c3ccc([N+](=O)[O-])cc3)nc3ccccc3c2=O)cc1`, with 0.89% (inactive); and `C/C(=N/O)c1ccc2ccc3ccccc3c2c1`, with 1.01% (inactive).
With `CCC1(C)CC(CCNCc2ccc(N(C)C)cc2)(c2ccc(F)cc2)CCO1` (stereo not given) the figure was 4.38% (inactive); with `COC(=O)C1=C(c2ccc(OCc3ccccc3)cc2)C[C@@H]2CC[C@H]1N2C(=O)NCc1cccc(F)c1`, 4.61% (inactive); with `COc1ccc(N=Cc2c(O)n(C)c(=O)[nH]c2=O)cc1`, 0.79% (inactive).
Then `CCc1nnc(NS(=O)(=O)c2ccc(N=Cc3c(O)n(-c4ccccc4)c(=O)[nH]c3=O)cc2)s1`, with 11.9% (active).
Turning to `Cc1cccc(-n2c(C)nc3cc(C(=O)N4CCC5(CC4)OCCO5)ccc32)c1`, the inhibition was 4.97% (inactive).
